# Experimental data taken from the supplement of paper PMC3334620.
# The full ranking holds about 33,000 sequences; the median of “E-score (-0.5 to 0.5)” is about -0.032, and the highest 2% start at about 0.36. For the sample, the highest values were picked, then their nearest neighbours and some sequences at random.
# Molecular target: T1, Sko1 (UniProt Q02100)
# T1 sequence: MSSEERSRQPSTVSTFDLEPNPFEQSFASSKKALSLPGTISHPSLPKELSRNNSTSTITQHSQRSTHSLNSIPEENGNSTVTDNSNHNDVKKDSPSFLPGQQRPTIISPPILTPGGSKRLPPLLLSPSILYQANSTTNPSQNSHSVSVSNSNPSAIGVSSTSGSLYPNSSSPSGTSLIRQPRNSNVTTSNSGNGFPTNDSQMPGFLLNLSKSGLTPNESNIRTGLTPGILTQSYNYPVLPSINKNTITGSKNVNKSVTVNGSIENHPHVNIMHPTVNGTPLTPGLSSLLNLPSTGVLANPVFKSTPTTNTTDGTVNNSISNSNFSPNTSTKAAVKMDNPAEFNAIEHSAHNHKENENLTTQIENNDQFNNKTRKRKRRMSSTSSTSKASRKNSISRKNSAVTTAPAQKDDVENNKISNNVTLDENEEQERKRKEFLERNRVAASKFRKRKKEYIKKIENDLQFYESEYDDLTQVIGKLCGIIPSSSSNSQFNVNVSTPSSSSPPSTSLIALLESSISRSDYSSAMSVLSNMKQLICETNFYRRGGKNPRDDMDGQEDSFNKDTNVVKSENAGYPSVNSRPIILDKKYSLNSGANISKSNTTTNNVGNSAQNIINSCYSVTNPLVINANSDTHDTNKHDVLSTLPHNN
# Assay: PBM E-score (8-mer binding enrichment) (E-score (-0.5 to 0.5)); higher = stronger / more preferred TF binding
# Details: protein concentration: 200 nM; construct: GST-full length
# How it was run: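 Universal all-10-mer Agilent arrays, fresh or stripped once, were converted to double-stranded form by primer extension. GST-tagged yeast transcription factors from PURExpress in vitro transcription/translation, full-length or DNA-binding domain only, were applied at about 100-200 nM and detected with fluorescent anti-GST. After masliner normalisation, the Universal PBM Analysis Suite scored each ungapped eight-base word together with its reverse complement by E-score.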
row,Sequence,PBM E-score
1,CGTTCTAA,0.131
2,CGTAAAAG,0.288
3,AGCACGTC,0.309
4,CAGCGTCA,0.269
5,ACCACGAC,0.128
6,GCGTAAGA,0.378
7,AAACCTGC,-0.203
8,AAGCACGT,0.389
9,ATTCAGCA,0.00168
10,ACGTTACC,0.297
11,CATACGGC,-0.0208
12,AGGTTGCA,0.0863
13,CACTGGGC,-0.304
14,GACGTTAC,0.365
15,AATCACGT,0.429
16,GTCATAAA,0.364
17,AGTAACAG,-0.0766
18,GTTACAAA,0.213
19,AGGTATAG,-0.141
20,AATCAAAC,0.229
21,AAGACGGC,-0.219
22,ACGTTAGA,0.265
23,AAACACGA,0.163
24,GCGTAACC,0.328
25,CACGTAAA,0.437

row,Sequence,PBM E-score
1,AGGTAAGG,-0.0698
2,AACCACGC,0.111
3,CTACTCAC,0.168
4,CCGTAACG,-0.103
5,CAACGTAG,0.354
6,ACGATTAC,0.369
7,CCTATTTC,0.0978
8,ATGGTTGA,-0.0732
9,ACGCAAGG,0.316
10,CCCTAGAG,-0.32
11,AGACTTAT,-0.0312
12,CTCGTCTC,-0.19
13,GAAAATGC,0.0279
14,CTAAGATA,-0.023
15,CACGTGTC,0.357
16,ACACGTTC,0.214
17,AAAAATCC,-0.162
18,GGCCATCA,-0.165
19,CATAATTC,0.238
20,CTAATTTA,0.261
21,GTAACGAA,0.216
22,CACACGGC,-0.0173
23,GCGTAGAC,0.0511
24,AGCCCCCC,-0.355
25,GTTGAGCA,0.0589

row,Sequence,PBM E-score
1,GGCGAAAA,0.0196
2,CTCGTAAG,0.243
3,AAGGTATT,0.131
4,ACGTTTAG,0.355
5,CCGATTCC,-0.0807
6,AAATGGTG,0.0316
7,AAATTACG,0.439
8,ACGCGTAG,0.259
9,ACGTCTCG,0.24
10,ACGCGTAC,0.307
11,ATCATAAA,0.175
12,AGACTCAT,0.183
13,CAGTCATC,-0.204
14,CACGTAAC,0.449
15,CCCTAAAG,-0.213
16,AAAGGGGT,-0.26
17,ATCTGAGA,-0.0991
18,GTAATCTA,0.394
19,AGATTGAT,-0.0863
20,AGGCGTAC,0.105
21,CAAGGTCA,-0.144
22,AATCACGC,0.205
23,AATTACGC,0.44
24,ATGCCCGG,-0.334
25,ATTACGTG,0.487

row,Sequence,PBM E-score
1,GACGTAAA,0.456
2,ACGCAAGC,0.327
3,CGTTTTGC,0.177
4,AACGTACC,0.223
5,CACACGTG,0.386
6,ATGTCATA,0.41
7,CTGTGCTC,0.0303
8,CGCGTCAC,0.41
9,CATAGAAC,-0.15
10,CGTAACAA,0.344
11,AGGCTTGA,-0.0134
12,CGTCATAC,0.486
13,ATTACGAC,0.396
14,AATGATGA,0.328
15,TATAGAAA,0.0683
16,ACCGACGG,-0.181
17,AGGAGGTC,-0.24
18,ACGTGTCG,0.385
19,ACGCCGTC,0.192
20,GAACGTTA,0.18
21,GTCGGTGA,0.049
22,CGTCACCA,0.447
23,GGCTGGCA,-0.303
24,TAACGTGA,0.274
25,CGTAAGAC,0.4

row,Sequence,PBM E-score
1,GGTGATGA,0.18
2,CAATACCG,-0.186
3,CTCGTATC,0.0593
4,TGAATGAA,0.197
5,CGTGAGAA,0.117
6,ACAATACA,0.0868
7,AAACACGC,0.316
8,TGCGTAAA,0.404
9,AAATCTCG,0.014
10,ACGTAATG,0.492
11,AGAGATGG,-0.0345
12,AGTACATC,0.142
13,ATGATGAC,0.327
14,ATACGCAC,0.389
15,AACGTTTA,0.31
16,CAGACGTC,0.322
17,ACCGCCTC,-0.312
18,GACACGCC,0.0381
19,ACGTACTC,0.432
20,GGCACGCA,-0.00979
21,AGAGGGCT,-0.406
22,CGACCGCA,-0.266
23,ACACGTCA,0.489
24,CAACATCA,0.294
25,ACGCCTGA,0.15

row,Sequence,PBM E-score
1,AAACCTAG,-0.0586
2,CAAAGGGC,-0.252
3,GTCCGTAA,0.00251
4,AGTGCGTA,0.376
5,GCCACGCA,0.0845
6,GTGATGCA,0.249
7,ACGTCTGG,0.331
8,ACTTCGGC,-0.00736
9,ATTCATCG,-0.0686
10,CATACGCC,0.182
11,AACTTACG,0.408
12,ATTGTTAG,0.0985
13,CGCACGTC,0.333
14,CTGGCGCC,-0.181
15,AATGGCGC,-0.0228
16,AGGTAACT,0.0427
17,CCGTCTGA,-0.224
18,AGAATACG,0.304
19,CGTTACGA,0.349
20,ACACTACG,0.368
21,CTTACGCC,0.193
22,AAGTATGG,0.023
23,AACGTATG,0.431
24,AAATGTCG,0.159
25,TAAAGAGA,0.0871

row,Sequence,PBM E-score
1,ATACTTTC,0.0725
2,ATGATGCC,0.244
3,GAAACGTA,0.398
4,ACCATTGA,0.0435
5,AAATACGA,0.302
6,CCACCTGA,-0.0745
7,CACACGTA,0.45
8,CGGCATAC,-0.00615
9,ACCGTAAC,-0.135
10,GACACGGC,-0.0578
11,AATACGGG,-0.111
12,AGTCACTC,-0.0377
13,CTGAAAGA,-0.0455
14,AGTCAGAA,-0.0299
15,GACATCAC,0.382
16,AAAGACGA,0.172
17,AACTACGT,0.455
18,ACGTAAGA,0.476
19,CGTGGTAC,0.213
20,GTTCGTAA,0.355
21,ACATCATA,0.425
22,CATCATCG,0.347
23,AGATTACT,0.201
